Shown are actives, neighbours in structure and some others; about 12% of the full set was active somewhere.
Pf growth 96h: Primary qHTS for delayed death inhibitors of the malarial parasite plastid, 96 hour incubation; Potency, µM (titrated, usually from 28.7 µM), for the others: top-dose activity change, negative = inhibition, most hits filed as inhibitors; 320,000 compounds, 6.9% hits; P. falciparum luciferase reporter growth, 96 h; note: % is set by controls: 0 for no effect and ±100 for the full control effect
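Two parasite generations (96 h, 37 C, 5% CO2) of compound exposure in infected erythrocytes (0.05% parasitemia, 2% hematocrit). Luciferase-reporter P. falciparum; decreased luminescence indicates inhibited growth, aimed at apicoplast-acting delayed death.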
SARS PLpro yeast: qHTS of Yeast-based Assay for SARS-CoV PLP; S. cerevisiae expressing SARS-CoV PLpro, growth rescue; 330,000 compounds, 0.19% hits; Potency, µM (doses to about 32.9 µM), for inactives: at the top dose activity, positive = growth rescue, usual class: activators; calls by dose curve; note: 0% is about no effect; nearly all actives have a fitted effect of over 55% in size
Pf growth 48h: Primary qHTS for delayed death inhibitors of the malarial parasite plastid, 48 hour incubation; Potency, µM (doses to about 28.7 µM), inactives show at the highest dose activity change, negative = inhibition, usual class: inhibitors; P. falciparum luciferase growth in erythrocytes, 48 h; 310,000 compounds, 5.9% hits; note: % is set by controls: 0 for no effect and ±100 for the full control effect
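First compound was added to culture medium, then infected red cells at 0.1% parasitemia and 2% hematocrit (final). After incubation at 37 C under 5% CO2, luciferase detection reagent was dispensed and light output recorded.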
Sm TGR inh: qHTS Assay for the Inhibitors of Schistosoma Mansoni Peroxiredoxins; Schistosoma mansoni thioredoxin glutathione reductase (TGR), Q962Y6; purified TGR, DTNB reduction, TNB absorbance 405 nm; Potency, µM (doses to about 114 µM), for inactives: top-dose activity change, negative = inhibition, most hits filed as inhibitors; 360,000 compounds, 3% hits; note: % is set by controls: 0 for no effect and ±100 for the full control effect; nearly all actives have a fitted effect of over 60% in size
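First, TGR (20 nM dispensed) and NADPH were mixed with compound. Second, a 15 min room-temperature incubation followed. Third, further NADPH and then DTNB were added to start the reaction. Finally, TNB absorbance was monitored kinetically.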
An asterisk follows results filed as active; [ ] = another dose, or the depositor's remark. Unless noted, calls come from the whole dose curve; as a rule, active = well fitted curve in the direction sought with a large enough effect; inconclusive = small, poorly fitted or top-dose-only effect, or another doubt; inactive = no such curve, though single readings can be large; an effect the other way counts as inactive or inconclusive. Potency is the fitted concentration of half-maximal effect.

`O=C(Nc1ccc(S(=O)(=O)N2CCOCC2)cc1)C1CC1` gave Pf growth 96h 4.65µM*, SARS PLpro yeast -0.4%, Pf growth 48h 32.3% and Sm TGR inh -2.9%.
Screening CC(=O)c1cccc(OCC(O)CNCCc2ccc(Cl)cc2)c1 (centres undefined) returned Pf growth 96h 14.6%, SARS PLpro yeast 0.0%, Pf growth 48h -23.4%[0.00184 µM] and Sm TGR inh -17.7%.
For O=C1OCC2OC(O)C(O)C(O)C2OC(=O)c2cc(O)c(O)c(O)c2-c2c(O)c(O)c3oc(=O)c4c(c(O)c(O)c5oc(=O)c2c3c54)-c2c1cc(O)c(O)c2O (centres undefined) the results were Pf growth 96h 0.0%, SARS PLpro yeast inconclusive, Pf growth 48h -17.6% and Sm TGR inh 15.8µM*.
For CC1CC2(CCCCC2)Nc2ccc3ccccc3c21 (centres undefined) the results were Pf growth 96h -21.0%, SARS PLpro yeast 1.7%, Pf growth 48h 10.4µM* and Sm TGR inh 3.8%.
For CCN(CC(=O)Nc1ccc(NC(C)=O)cc1)C(=O)/C=C/c1ccc(C)o1 the results were Pf growth 96h -17.4%, SARS PLpro yeast -0.5%, Pf growth 48h -1.4% and Sm TGR inh 44.7µM*.
O=C(NC(=S)Nc1ccccc1N1CCCC1)c1ccccc1[N+](=O)[O-] was read as Pf growth 96h -101.5%, SARS PLpro yeast -1.0%, Pf growth 48h inconclusive and Sm TGR inh 3.0%.
`Cc1cnc(C(=O)OCC(=O)N(Cc2ccccc2)C(C)(C)C)cn1` gave SARS PLpro yeast -1.2%.
`O=C(CSc1nc2c(oc3ccccc32)c(=O)n1CC1CCCO1)NCc1ccccc1` (centres undefined) gave Pf growth 96h -0.9%, SARS PLpro yeast -11.2%, Pf growth 48h -34.5% and Sm TGR inh -5.5%.
`Cc1cc2c(c(=O)n1CCN(C)C)C(c1ccc(Cl)cc1)C(C#N)=C(N)O2` (centres undefined) gave Pf growth 96h inconclusive, SARS PLpro yeast 3.2%, Pf growth 48h -21.9% and Sm TGR inh 2.3%.
For O=S(=O)(Cc1ccco1)Cc1nc(-c2ccc(Cl)cc2)cs1 the results were Pf growth 96h 4.7%, SARS PLpro yeast 0.0%, Pf growth 48h 11.2% and Sm TGR inh -32.4%.
CCc1ccccc1NC(=O)CCS(=O)(=O)c1ccc(OC)cc1 was read as Pf growth 96h 7.1%, SARS PLpro yeast 0.2%, Pf growth 48h 2.3% and Sm TGR inh 14.1µM*.
`CCOC(=O)c1c(C)c(-c2ccccc2)n(CC(=O)NCCc2cccc(C)c2)c1C` gave Sm TGR inh -6.7%.
`CO[C@H]1/C=C/O[C@@]2(C)Oc3c(C)c(O)c4c(O)c(c5c(c4c3C2=O)NC2(CCN(CC(C)C)CC2)N=5)=NC(=O)/C(C)=C\C=C\[C@H](C)[C@H](O)[C@@H](C)[C@@H](O)[C@@H](C)[C@H](OC(C)=O)[C@@H]1C` gave Pf growth 96h 5.36µM* and Pf growth 48h 8.49µM*.
For CCN(C(=O)CSc1nc2c(cnn2-c2ccccc2)c(=O)[nH]1)C1CCS(=O)(=O)C1 (centres undefined) the results were Pf growth 96h inconclusive, SARS PLpro yeast 13.8%, Pf growth 48h inconclusive and Sm TGR inh -16.1%.
COc1ccc(NC2=Nc3ccccc3N3C2=Nc2c(c(C)nn2-c2ccc(C)cc2)C3c2cccnc2)cc1 (centres undefined) was read as Pf growth 96h 2.08µM*, SARS PLpro yeast -7.9% and Sm TGR inh 8.5%.
For CC(=O)c1ccc(NC(=O)C2CCCN(S(=O)(=O)c3c(C)[nH]c(=O)[nH]c3=O)C2)cc1 (centres undefined) the results were Pf growth 96h 4.15µM*, SARS PLpro yeast -0.4%, Pf growth 48h 157.2% and Sm TGR inh inconclusive.
CCOc1ccccc1NC(=O)CSc1nnc(-c2ccccn2)n1Cc1ccco1 was read as Pf growth 96h 3.7µM*, SARS PLpro yeast 0.5%, Pf growth 48h inconclusive and Sm TGR inh inconclusive.
Screening O=c1cc(N2CCCCC2)c(-c2ccccc2)nn1Cc1cccc(Cl)c1 returned Pf growth 96h inconclusive, SARS PLpro yeast -4.4%, Pf growth 48h inconclusive and Sm TGR inh 42.9%.
c1ccc2c(c1)OCCOCCOCCOCCOCCOc1ccccc1OCCOCCOCCO2 was read as Pf growth 96h 7.38µM*, SARS PLpro yeast -14.3%, Pf growth 48h inconclusive and Sm TGR inh -5.5%.
For Cc1ccc(NC(=O)CSCC(=O)N(C)CC(=O)Nc2ccccc2C(F)(F)F)cc1 the results were Pf growth 96h 0.5%, SARS PLpro yeast -5.8%, Pf growth 48h -16.0% and Sm TGR inh 2.5%.
For CCN(CC)S(=O)(=O)c1ccc2c(c1)nc(SCC(=O)NC1CC1)n2-c1ccccc1OC the results were Pf growth 96h inconclusive, SARS PLpro yeast 1.9%, Pf growth 48h 5.86µM* and Sm TGR inh -2.0%.
